# Source: PubChem BioAssay (National Center for Advancing Translational Sciences (NCATS))
# DT40 TDP1 CPT: DT40-hTDP1 cell growth loss with CPT; chicken DT40 Tdp1-/-;hTDP1 cells + 20 nM CPT, ATP luminescence, 48 h; Potency, µM (top dose mostly 46.2 µM), inactives show at the highest dose activity change, negative = growth inhibition, actives largely listed as inhibitors; actives 12% (n = 420,000); AID 686979; also: % is scaled to controls: 0 for no effect and ±100 for the full control effect; nearly all actives have a fitted effect of over 55% in size
#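 Chicken DT40 Tdp1-/- cells complemented with human TDP1, 400 cells/well, exposed to compounds plus 20 nM camptothecin for at least 48 h at 37 C; viability read as ATP content by CellTiter-Glo luminescence.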
# TGFb inhibitor: blocks TGF-b signaling | actives 1.2% (n = 410,000) | HepG2 CAGA-GFP TGF-b/SMAD3 reporter, GFP fluorescence, 18 h; TGF-beta stimulated, 500 pg/mL final | AID 588855 | Potency, µM (series often up to 46.1 µM), for the others: at the highest dose activity, negative = inhibition, hits mostly inhibitors; also: % is scaled to controls: 0 for no effect and ±100 for the full control effect; nearly all actives have a fitted effect of over 65% in size
#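 GFP signal (ex488/em500-530) from TGF-beta-stimulated HEPG2 CAGA-GFP cells, 500 pg/mL final, 18 h at 37 degrees C in DMEM plus 1% FBS, normalized to unstimulated and DMSO-stimulated controls.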
# ATXN2 expr inh: ATXN2 expression inhibition; Potency, µM (series often up to 57 µM), for inactives: at the top dose activity change, negative = inhibition, usual class: inhibitors; HEK-293 ATXN2-luciferase reporter, luminescence, 24 h; AID 1745845; actives 0.72% (n = 360,000); also: % is scaled to controls: 0 for no effect and ±100 for the full control effect; nearly all actives have a fitted effect of over 55% in size
#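 ATXN2-luciferase reporter cells (luciferase flanked by upstream and downstream ATXN2 gene portions) were treated 24 h at 37 °C with compounds at up to 57 uM. SteadyGlo luminescence gave expression; GF-AFC fluorescence gave viability.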
# TDP1 cell noCPT: qHTS for Inhibitors of human tyrosyl-DNA phosphodiesterase 1 (TDP1): qHTS in cells in absence of CPT; DT40 Tdp1-/- hTDP1 cells, no CPT, ATP luminescence, 48 h; Potency, µM (top dose mostly 46.2 µM), inactives show at the highest dose activity change, negative = growth inhibition, actives largely listed as inhibitors; actives 15% (n = 420,000); AID 686978, 2013; also: % is scaled to controls: 0 for no effect and ±100 for the full control effect; nearly all actives have a fitted effect of over 55% in size
#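 Growth of hTDP1-complemented DT40 Tdp1-knockout cells is measured by ATP luminescence after at least 48 hr compound exposure at 37 °C, with DMSO substituting for the 20 nM CPT used in the parallel screen.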
# S2 tox: cell viability loss in ATXN counter-screen; S2 cells (HEK-293 line with an ATXN2-luciferase reporter) viability, CellTiter-Fluor protease fluorescence, 24 h; Potency, µM (top dose mostly 56.7 µM), actives largely listed as cytotoxic; actives 0.49% (n = 400,000); also: nearly all actives have a fitted effect of over 40% in size
# HepG2 tox: counter-screen for TGF-b inhibitors: cytotoxicity in HepG2 cells; actives 0.76% (n = 410,000); HepG2 CAGA-GFP viability, ATP luminescence, 18 h; Potency, µM (highest dose often 46.1 µM), without a hit: top-dose activity change, negative = cytotoxicity, most hits filed as cytotoxic
#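 CellTiter-Glo luminescence gave cytotoxicity after 18 hours at 37 degrees C. The cells were HepG2 CAGA-GFP in 1% FBS DMEM, stimulated with 500 pg/mL TGF-beta after compound addition. %Activity was normalised to no-cell wells (complete cell-killing) and DMSO (no toxicity), and curves were fitted and classified.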
# * = called active by the depositor; i = inactive; ? = inconclusive; / = not tested or not shown. In the library only some 17% were active in any assay of this set; here they are far more common. Calls follow the shape of the dose curve; as a rule, active = well fitted curve in the direction sought with a large enough effect; inconclusive = small, poorly fitted or top-dose-only effect, or another doubt; inactive = no such curve, though single readings can be large; an effect the other way counts as inactive or inconclusive. Potency is read from the fitted curve at half-maximal effect.
SMILES,DT40 TDP1 CPT,TGFb inhibitor,ATXN2 expr inh,TDP1 cell noCPT,S2 tox,HepG2 tox
O=C(c1cc(COc2ccc(F)cc2Cl)on1)N1CCc2sccc2C1,?,-14%,14%,4%,i,6%
O=C(Nc1ccccc1Cl)Nc1ccccc1Cl,-19%,8%,5%,?,i,6%
Cc1ccc(Cl)cc1N1CCN(C(=O)CSc2nnc3n2C(C)(C)Cc2ccccc2-3)CC1,9.2µM*,-8%,?,7.3µM*,?,-12%
Nc1cc2c(cc1N)-c1ccccc1C2,?,9%,68%,16µM*,i,-10%
O=C(NC(=S)N1CCCCC1)c1cccnc1,-3%,?,0%,3%,i,0%
C#CCN(Cc1ccccc1)S(=O)(=O)C=C,25µM*,?,?,?,?,3%
CCCCCCCCCCCCCCCCN,7%,/,11%,-11%,i,/
O=C(c1ccc2c(c1)OCO2)C1CCCN(Cc2ccccc2OC(F)F)C1 (stereo not given),16µM*,-20%,-26%,?,i,-22%
CCOc1ccccc1NC(=O)Cn1c(=O)n(CCCC(=O)NCCOC)c(=O)c2cc(OC)c(OC)cc21,5%,-1%,-9%,-17%,i,-9%
O=C(O)CCCN1C(=O)/C(=C/C=C/c2ccco2)SC1=S,-22%,-22%,-32%,?,?,-2%
COc1cccc(-c2cn3c(n2)sc2cc(C(=O)NCc4ccccc4F)ccc23)c1,?,?,/,16µM*,/,-10%
COc1cc(NC(=O)CSc2nc3c(C)ccc(C)c3cc2C)c(C(=O)O)cc1OC,-7%,13%,-3%,0.37µM*,i,0%
Cn1c(N)c(C#N)c(C#N)c1-c1ccccc1,-12%,16%,0%,-22%,i,11%
COc1ccc(-c2cn3c(n2)sc2cc(C(=O)NCc4ccccc4OC)ccc23)cc1,-8%,-16%,/,?,/,-16%
COc1ccc2c(c1)Sc1ccccc1N2,?,?,?,16µM*,i,-20%
O=C(Nc1ncc([N+](=O)[O-])s1)c1ccc2c(c1)OCO2,?,?,2.2µM*,18µM*,?,-64%
CCOc1ccc2oc(=O)cc(CN3CCN(Cc4ccc(C)cc4)CC3)c2c1,23µM*,2%,/,15µM*,/,-27%
Cc1cc(C(=O)N/N=C/c2ccc([N+](=O)[O-])s2)c2ccccc2n1,26µM*,10µM*,?,15µM*,?,-92%
COc1ccc(CN2C(=O)C(CC(C)C)Nc3ncnc(N4CCN(c5ccccc5)CC4)c32)cc1 (stereo not given),18µM*,?,-19%,?,i,-21%
Cc1nn2c(N3CCN(C)CC3)c3c(nc2c1-c1ccccc1)CCCC3,?,-10%,?,-25%,20µM*,-18%
Cc1c(C(=O)N2CCC(C(=O)Nc3ccc(F)cc3)CC2)sc2nc[nH]c(=O)c12,-1%,-27%,/,-9%,/,-16%
COc1ccc(CCNC(=O)c2cc(S(=O)(=O)N(C)c3ccccc3)ccc2Cl)cc1,18µM*,-18%,-9%,7.3µM*,i,-3%
Cc1ccc(NC(=O)C(C)n2nnc3sc4c(c3c2=O)CCCC4)cc1Cl (stereo not given),?,1%,-1%,15µM*,?,-14%
O=C(Cn1cnnn1)Nc1ccccc1Cc1ccccc1,-4%,5%,-6%,-28%,i,1%
CC(NC(=O)C1CCOCC1)c1nnc2n1CCN(Cc1cc3c(cc1Cl)OCO3)CC2 (stereo not given),2%,/,/,-3%,i,/
SMILES,DT40 TDP1 CPT,TGFb inhibitor,ATXN2 expr inh,TDP1 cell noCPT,S2 tox,HepG2 tox
O=C(C1COc2ccccc2O1)N1CCN(c2nc3ccc(F)cc3s2)CC1 (stereo not given),?,?,/,21µM*,/,-19%
c1ccc(-c2ccccc2OCCCCn2ccnc2)cc1,23µM*,0%,-15%,26µM*,i,-33%
COc1cc(C(=O)N2CCN(c3cccc(C)c3C)CC2)cc(OC)c1OC,0.82µM*,?,?,0.82µM*,?,-16%
CCOc1ccc(NC(=O)CSc2nnc(C)n2CCCOC)cc1,-12%,1%,-5%,-7%,i,-8%
CCCn1c2ccccc2c2cnn(CC(=O)NCCCN3C(C)CCCC3C)c(=O)c21 (stereo not given),?,-1%,/,?,i,-24%
COc1cccc(-c2sc3ccc(OC)cc3c2C#CCCO)c1,26µM*,-12%,-20%,?,i,-10%
O=C(O)c1cn(C2CC2)c2cc(Cl)c(F)cc2c1=O,/,/,21%,/,i,/
CN(C)Cc1ccccc1-c1nc(N(C)Cc2ccco2)c2ccccc2n1,18µM*,/,/,8.2µM*,/,/
COC(=O)c1cc2c(-c3ccccc3)cc3ccccn3c-2c1C(=O)OC,?,-48%,-15%,?,?,4%
CCOC(=O)[C@]12CCC=C1N(Cc1ccco1)C(=O)[C@H](CC(=O)N1CCC(c3ccccc3)CC1)C2,?,/,2%,?,i,/
O=C(Nc1ccc(S(=O)(=O)N2CCCC2)cc1)c1cnccn1,-20%,-2%,2%,?,i,5%
CCCN1CCN(C(=O)c2cccc3c2C(=O)N(CCOC)C3)CC1,18%,3%,-13%,-1%,?,4%
Cc1cc(=O)oc2cc(Oc3ccc([N+](=O)[O-])cc3[N+](=O)[O-])ccc12,5.2µM*,3%,1%,4.6µM*,?,-3%
Cc1ccccc1C(=O)Nc1cccc(-c2nc3cccnc3s2)c1,?,2%,/,18µM*,/,-16%
Cc1ccc(F)cc1NC(=O)CSc1nc(-c2cccs2)cc(C(F)(F)F)n1,?,-8%,-6%,?,i,-36%
